We go through 19 compounds from PubChem BioAssay (EPA / NIEHS).

The term AC50 denotes the midpoint of the concentration-response curve, whichever way the signal moves.

Each structure is given as a SMILES string. Values joined by “and” are separate entries in the source; they are usually repeats but may differ in a detail not shown here. Identical values can stand only once. Active and inactive are the calls of the source. Rule for the calls: active = hit-call score of the fitted dose curve at least 0.9, where 1 is the maximum; inactive = score below 0.9.

This test in a line: CCTE_Shafer_MEA_dev_per_burst_spike_percent: CCTE's Neural Network Formation Assay for Percent of Spikes in a Burst, Shafer Lab (AID 2284032). On the procedure: CCTE_Shafer_MEA_dev assay is conducted using Axion Biosystems 48 well microelectrode array (MEA) plates and Maestro recording system. Each well of the MEA plate contains a grid of 16 microelectrodes embedded in the culture surface. Electrically active cells, such as neurons, can be cultured over the electrodes, and electrical activity in these cells can be recorded extracellularly. The spontaneous firing of neurons is captured from each electrode on a microsecond timescale providing both temporally and spatially precise data. […] The CCTE_Shafer_MEA_dev assay uses primary cultures of rat cortical neurons. Recordings are made on days post-plating 5, 7, 9 and 12. As these cultures mature over time, neural networks develop functional activity and form cohesive networks in which electrical activity can be highly coordinated. CCTE_Shafer_MEA_dev_per_burst_spike_percent is 1 of 19 assay components of the CCTE_Shafer_MEA_dev assay. It measures the percentage of spikes (action potential firings) in a single-electrode burst (temporally-clustered group of spikes) as the total number spikes in bursts divided by the total number of spikes during a recording in a microelectrode array (MEA) using Axion Biosystems Maestro 768 channel amplifier with the AxIS adaptive spike detector. The percent of spikes in bursts is averaged across the actively bursting electrodes to report a well-mean value. To collapse across multiple recordings made on days post-plating 5, 7, 9 and 12, the trapezoidal area-under-the-curve of the component is calculated.Data from the assay component CCTE_Shafer_MEA_dev_per_burst_spike_percent was analyzed into 1 assay endpoint. This assay endpoint, CCTE_Shafer_MEA_dev_per_burst_spike_percent, was analyzed in the negative analysis fitting direction relative to DMSO as the negative control and baseline of activity. Using a type of functional reporter, gain or loss-of-signal activity can be used to understand electrical activity.
On the day prior to culture, each well was coated thoroughly with 150 uL of 0.05% polyethyleneimine (PEI, Sigma Cat P3143) in 50 mM HEPES (Sigma Cat H7523) at a pH of 8. The plate was incubated at 37C for one hour. PEI was rinsed out with 500 uL of sterile water three times. Plates were stored at 4C until the day of culture. This culture was plated at a seeding density of 1.5 x 10^5 cells/well on a 48-well MEA plate, prepared as described above. Cells were administered via a 25 uL media/laminin ([…]; Sigma Cat L2020-1MG) drop directly onto the microelectrode array, as adding the cells with the laminin results in better attachment than pre-coating with laminin. After 2 hours, an additional 475 uL of cortical media was added and the cells returned to the incubator. Exposure starts at day 0 of plating and is continued over twelve days of network development until the experiment is terminated. Cells are fed with fresh medium on DIV 5 and 9, following the recordings on those days. The entire volume of media in the well is exchanged and any vehicle or compound treatment is renewed. Complete details are found in OP-NHEERL/ISTD/SBB/TJS/2015-03-r0 (available on request, email shafer.tim@epa.gov). Measurement of the electrical activity is non-invasive, and recordings can be made from the same plate over multiple different days of the culture. In cortical neurons, this allows for the measurement of extracellular action potentials over the period during which networks form in the MEA plate.
`c1ccc2cc3ccccc3cc2c1`: the result was inactive. On the same count and under the same terms, the entry for `FC(F)(F)COC(OCC(F)(F)F)OCC(F)(F)F` is “inactive”.

As to `NCC(F)(F)C(F)(F)C(F)(F)C(F)(F)F`, the result was inactive. For `COc1cc2c(c(OC)c1OC)-c1ccc(OC)c(=O)cc1[C@@H](NC(C)=O)CC2`, the AC50 was 0.0285 µM (active).

Turning to `CC[C@H](C)C(=O)O[C@H]1C[C@H](O)C=C2C=C[C@H](C)[C@H](CC[C@@H](O)C[C@@H](O)CC(=O)O)[C@H]21`, the AC50 is 1.92 µM (active). As for `NNC(=O)c1ccncc1`, the result was inactive. Turning to `OCCC(F)(F)C(F)(F)C(F)(F)C(F)(F)F`, the compound was classed as inactive. As to `O=C(Cl)C(F)(F)C(F)(F)C(F)(F)C(=O)Cl`, the half-maximal activity concentration (AC50) is 15 µM (active).

As to `FC(F)(F)C(F)(F)C(F)(F)C(F)(F)C(F)(F)C(F)(F)I`, the compound was classed as inactive. In the case of `OC(O)(C(F)C(O)(O)C(F)(F)F)C(F)(F)F`, the compound was classed as inactive. `Cn1cc[nH]c1=S`: the compound was classed as inactive. With `CCOc1ccc2[nH]cc(C(=O)NCc3ccccc3)c(=O)c2n1`, the compound was called inactive. In the case of `CCCC(CCC)C(=O)O`, the compound was called inactive.

Take `OC(Cn1cncn1)(Cn1cncn1)c1ccc(F)cc1F`: the outcome was inactive. Take `c1ccc2c(c1)-c1cccc3c1c-2cc1ccccc13`: the outcome was inactive. With `Nc1ccn([C@@H]2O[C@H](CO)[C@@H](O)[C@@H]2O)c(=O)n1`, the concentration at half-maximal activity (AC50) was 138 nM (active) and 298 nM (active). With `C[C@]12C=CC(=O)C=C1CC[C@H]1[C@@H]3C[C@@H](O)[C@](O)(C(=O)CO)[C@@]3(C)C[C@H](O)[C@@]12F`, the compound was called inactive. For the compound `CCN(CC)C(=S)SSC(=S)N(CC)CC`, the AC50 was 143 nM (active) and 47.8 nM (active). On to `NC(=O)N1c2ccccc2C=Cc2ccccc21`, for which the result was inactive.
